One molecule from PubChem BioAssay AID602475 (National Center for Advancing Translational Sciences (NCATS), 2012) can be followed below.

Records with an inconclusive call do not appear. A call without a number means that no potency is given here. Calls of active or inactive are those of the source. Calls come from the whole dose curve; as a rule, active = well fitted inhibition curve with a large enough effect; inconclusive = small, poorly fitted or top-dose-only effect; inactive = no such curve, though single readings can be large or run the other way.

This assay concerns the target Luciferin 4-monooxygenase (Photinus pyralis) (UniProt P08659). Kind of assay: FLuc inhibitory activity for the follow-up compounds in a biochemical assay with an in-house formulation of detection reagent. The method, boiled down: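 qHTS 12-point titration (~25uM–0.1nM) against 10 nM firefly luciferase; activity read as luminescence after adding in-house reagent containing 1mM D-luciferin, 450uM ATP, 500uM Coenzyme A and 300mM MgCl.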

Sequence of Luciferin 4-monooxygenase (Photinus pyralis) (P08659 whole entry, looked up): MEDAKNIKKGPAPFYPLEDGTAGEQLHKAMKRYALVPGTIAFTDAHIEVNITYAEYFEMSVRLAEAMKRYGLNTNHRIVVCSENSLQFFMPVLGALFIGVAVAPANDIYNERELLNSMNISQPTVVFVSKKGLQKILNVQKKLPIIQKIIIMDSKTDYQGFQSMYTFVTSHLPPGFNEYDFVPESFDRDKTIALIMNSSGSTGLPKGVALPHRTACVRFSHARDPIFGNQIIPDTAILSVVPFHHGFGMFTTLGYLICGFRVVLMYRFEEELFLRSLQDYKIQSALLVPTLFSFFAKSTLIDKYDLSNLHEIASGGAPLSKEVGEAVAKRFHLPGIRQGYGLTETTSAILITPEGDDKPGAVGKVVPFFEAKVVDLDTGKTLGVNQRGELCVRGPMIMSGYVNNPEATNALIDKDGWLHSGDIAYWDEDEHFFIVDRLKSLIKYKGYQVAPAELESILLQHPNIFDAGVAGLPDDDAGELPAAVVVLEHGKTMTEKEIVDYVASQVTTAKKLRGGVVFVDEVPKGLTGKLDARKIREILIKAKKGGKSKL

Take `COc1ccc2nc(NC(=O)CCc3ccc(OC)c(OC)c3)sc2c1`: the Potency entry was “inactive”.
